# Screening data from PubChem BioAssay.
# ADAM17 inh: ADAM17 inhibitors, primary screen, biochemical, QFRET; inhibition, % at 6.95 µM; hit rate 0.83% among 370,000; AID 720648, 2013; recombinant ADAM17, EDANS/DABCYL FRET peptide cleavage;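 active = inhibition above the mean of compounds lying between control limits plus 3 SD, set per campaign, cut at about 8.5% in these data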;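 also: 0% = DMSO-only wells as the low control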
# NPR2 activator: human GC-B receptor activators, primary screen, HEK293 GC-B cells, cGMP TR-FRET, EC30 CNP | 0% at EC30 CNP, 100% saturating CNP | activation, % at 10 µM | hit rate 0.11% among 370,000 | AID 1920062, 2024;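 active = activation at 10 µM reaching about 35% in either raw or pattern-adjusted values, limit read from the data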
# ADAM10 inh: human ADAM10 inhibitors, primary screen, biochemical, QFRET, HTS | inhibition, % at 7 µM | hit rate 0.62% among 370,000 | Disintegrin and metalloproteinase domain-containing protein 10 (Homo sapiens), O14672 | recombinant ADAM10, EDANS/DABCYL FRET peptide cleavage, 3 h;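 active = inhibition above a per-campaign cutoff equal to the mean of compounds falling between control-based bounds plus 3 SD, cut at about 20% in these data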;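 also: 0% = DMSO wells while the 100% control is not disclosed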
# GC-A act: GC-A stimulated cGMP production enhancers – HEK293 GC-A cells, cGMP TR-FRET, EC30 ANP, primary screen. Atrial natriuretic peptide receptor 1 (Homo sapiens), P16066. 0% at EC30 ANP, 100% saturating ANP. activation, % at 10 µM. hit rate 0.14% among 370,000. AID 1671463, 2021; in the data active = activation above about 40%
# * hit, by the source's call. Hits are enriched below; roughly 1.3% of the tested compounds scored in any of these assays.
SMILES,ADAM17 inh,NPR2 activator,ADAM10 inh,GC-A act
Cc1cccc(C)c1NC(=O)CN(C)C(=O)CC1OC(=O)c2ccccc21 (centres undefined),-0.5,0.9,1.7,0.6
CCC1Sc2ccc(S(=O)(=O)CCC(=O)N3CCc4ccccc43)cc2NC1=O (centres undefined),1.9,-2.6,-4.0,2.4
CN(CCc1ccccc1)C(=O)c1cccc(NC(=O)Cc2cccc(NC(=O)C3CCCN(C(=O)C4CC4)C3)c2)c1 (centres undefined),-3.5,-1.3,-19.2,5.1
Oc1ccc(C[C@H]2CN([C@@H](Cc3ccccc3)CN3CCCC3CN3C(=S)NC[C@@H]3Cc3ccccc3)C(=S)N2CC2CCCCC2)cc1 (some centres undefined),-0.3,7.9,3.5,-0.6
COC(=O)[C@]12C[C@H](CC(=O)NCCCCc3ccccc3)C(=O)N(CCc3ccc(OC)c(OC)c3)C1=C[C@H](C(C)C)O[C@@H]2C1CC1,4.8,-1.6,12.5,-5.6
CCOc1ccc(Cl)cc1-c1cc(C(=O)Nc2ccc(Br)cc2)[nH]n1,-0.4,3.1,-1.9,11.2
C=CC[n+]1c(-c2ccc(Cl)cc2Cl)csc1Nc1c(C)n(C)n(-c2ccccc2)c1=O,-1.4,3.8,1.8,-4.2
CC(C)c1ccc(Oc2cccc3c2S(=O)(=O)N([C@H](C)c2ccccc2)C[C@@H](COCc2ccccc2)O3)cc1,-2.0,0.0,-5.7,-0.7
CCOC(=O)[C@H]1[C@H]2COc3ccc(C)cc3[C@@H]2N2C(=O)CN(Cc3ccc(C)cc3)C(=O)[C@@]12C,1.4,-1.9,2.2,3.1
CC12CCC(=O)N1C(C(=O)Nc1nc(-c3ccc(F)cc3)cs1)CS2 (centres undefined),-2.7,3.8,0.8,45.9*
CC(C)(CNC(=O)c1ccc(S(=O)(=O)Nc2ccc(Cl)cc2)cc1)N1CCOCC1,-0.4,2.5,-7.4,-0.3
O=C(O)c1cc(O)c2c(c1)[C@@H]([C@H]1c3cc(C(=O)O)cc(O)c3C(=O)c3c(O[C@@H]4O[C@H](CO)[C@@H](O)[C@H](O)[C@H]4O)cccc31)c1cccc(OC3O[C@H](CO)[C@@H](O)[C@H](O)[C@H]3O)c1C2=O (some centres undefined),2.8,-3.3,-209.2,-39.1
N=c1n(CCN2CCCCC2)c2ccccc2n1CC(=O)c1cccs1,-4.8,-8.6,-2.1,-9.0
Cc1ccc([C@@H]2[C@@H]3C(=O)N(c4ccccc4)C(=O)[C@@H]3[C@]3(C)C(=O)N(Cc4ccc(-c5ccccc5)cc4)CC(=O)N23)o1,-1.9,0.3,11.0,49.1*
Cc1ccc(NC(=O)c2cc3cc(OC(F)(F)F)ccc3[nH]2)cc1,-21.1,1.6,-35.8,7.8
Cc1ccc(C)c(Oc2cc(NC(=O)CCCn3nc(C)c([N+](=O)[O-])c3C)cc([N+](=O)[O-])c2)c1,-0.9,-5.9,-8.2,-3.8
Cc1ccc(S(=O)(=O)N2CCC(C(=O)OCC(=O)N3C(C)CCCC3C)CC2)cc1C (centres undefined),-1.7,0.1,-0.3,7.1
COc1ccc2c(c1)OC[C@H]1[C@H]2N2C(=O)c3ccc(F)cc3NC(=O)[C@@]2(C)[C@H]1c1ccccc1,9.1*,0.3,19.2,-2.6
CC1Cc2nc(SCC(=O)c3ccccc3)n(Cc3ccccc3)c(=O)c2S1 (centres undefined),3.4,8.9,20.5*,0.4
CCN(C[C@H]1N[C@@](C)(C(=O)OC)[C@H]2C(=O)N(C)C(=O)[C@@H]12)C(=O)Nc1ccc(C)cc1,-2.3,2.0,-5.3,1.4
Cc1ccc(N=C2SC(C(=O)Nc3ccc(OC(F)(F)F)cc3)C(N)=C2C(=O)Nc2c(C)cc(C)cc2C)cc1 (centres undefined),13.9*,4.5,27.1*,4.9
COc1ccc(S[C@]2(C(=O)N(C)C)CC(=O)N(c3ccccc3)[C@@H]2c2ccc(OC)cc2)cc1,0.5,-14.1,3.6,-10.7
Cc1ccc(S(=O)(=O)ON2C(=O)c3ccccc3C2=O)c(C)c1,-53.0,45.6*,-155.4,40.6*
O=C(NCc1ccncc1)[C@@H]1CCCN1C(=O)[C@@H]1CCCN1C(=O)c1ccccc1,4.5,-1.5,1.6,1.3
CC(=O)Nc1ccc(NC(=O)C(C)OC(=O)CCN=C2NS(=O)(=O)c3ccccc32)cc1 (centres undefined),-2.4,0.1,-11.4,2.2
SMILES,ADAM17 inh,NPR2 activator,ADAM10 inh,GC-A act
COC(=O)c1sc(-c2ccc(Cl)cc2)cc1NC(=O)/C=C/C(=O)O,-6.1,-8.5,-8.7,46.6*
COc1ccc(C(=O)NCCc2nnc3ccc(SCC(=O)N4CCOCC4)nn23)cc1,0.1,3.6,-8.7,4.4
OCc1c(OCc2cccc(F)c2)ccc2ccccc12,1.6,-3.4,4.9,1.5
CCCCNC(=O)C1=C(N)C(C(=O)Nc2ccc(C)c(S(=O)(=O)N3CCCCC3)c2)SC1=Nc1ccc(C)cc1C (centres undefined),15.8*,1.3,39.9*,0.9
O=C(Nc1cccc(C(F)(F)F)c1)C1Cc2c(-c3ccc(Cl)cc3)ccnc2O1 (centres undefined),7.0,6.3,16.2,-2.0
CCC(C)n1cnc2c(c1=O)c1nc3ccccc3nc1n2Cc1ccc(OC)cc1 (centres undefined),-0.6,53.6*,-8.3,52.9*
Oc1ccc(-c2nc3ncccn3c2Nc2ccc3c(c2)OCCO3)cc1,3.2,21.7,6.8,30.6
O=C(CCC(=O)c1ccc(F)cc1)OC1CCOC1=O (centres undefined),-4.8,1.5,1.7,56.2*
c1cncc(-c2nc(NCc3ccc4c(c3)OCO4)c3ccccc3n2)c1,-4.2,59.1*,-5.1,52.5*
Cc1cc(Nc2cccc(Cl)c2Cl)n2ncnc2n1,3.3,39.1*,6.8,-1.2
Cc1cc(C2=NNC(=NC3CC3)SC2)c(C)n1-c1c(C)n(C)n(-c2ccccc2)c1=O,0.1,1.3,0.1,-0.8
O=C(Nc1cccc(S(=O)(=O)Nc2ccc(Cl)cc2)c1)c1ccc(Cl)nc1,7.5,-17.4,31.4*,-23.4
Clc1ccc(OCCSc2ncccn2)c(Br)c1,4.2,-0.3,1.9,48.6*
CC(C)CC(=O)N1CCN(c2ccc([N+](=O)[O-])c(NCc3ccccc3)c2)CC1,12.7*,0.4,18.3,10.7
Cc1ccc(-c2cc(C(=O)NN=Cc3cccc(Oc4ccccc4)c3)[nH]n2)cc1C,6.5,2.5,13.2,-2.7
O=[N+]([O-])c1c(Nc2ccc(O)cc2)cc(Cl)c2nonc12,0.5,50.3*,-6.8,61.8*
Cc1ccc(NC(=S)c2nc3ccccc3[nH]2)c(C)c1,8.9*,1.0,5.6,7.7
C#Cc1cccc(Nc2nc(NCCOC)nc3ccsc23)c1,-4.8,37.4*,-18.3,35.2
C=CC[C@@H](CC(=O)N(CCO)Cc1ccccc1)C(=O)N[C@@H](COC(=O)[C@H](CC=C)CC(=O)OC(C)(C)C)Cc1c[nH]c2ccccc12,22.2*,-14.8,35.0*,-6.0
C=CC[C@@H](CC(=O)N(CCO)Cc1ccccc1)C(=O)N[C@H](COC(=O)[C@@H](CC=C)Cc1ccc(F)cc1)Cc1ccccc1,13.9*,-8.2,32.6*,-4.2
C=CC[C@@H](CC(=O)N[C@@H](CO)Cc1ccccc1)C(=O)N[C@H](COC(=O)[C@@H](CC=C)Cc1ccc(F)cc1)Cc1c[nH]c2ccccc12,6.8,-4.7,11.6,2.9
O=[N+]([O-])c1cc2no[n+]([O-])c2cc1N1CCCCC1,1.2,20.1,-1.7,42.3*
CCNc1nc(NCC)nc(N(C#N)C(C)C)n1,-3.9,-0.5,-0.4,1.1
O=C(CSCC(=O)N1CCCCC1)Nc1nc(-c2ccc(Cl)s2)cs1,-6.6,-1.6,-27.6,43.4*
Cc1ccc(CNc2nc(C)nc3sc4c(c23)CCC4)cc1,2.0,45.2*,-5.9,40.3*
